{
  "source": "PubChem BioAssay AID2781",
  "about": "(National Center for Advancing Translational Sciences (NCATS), 2010)",
  "note": "The source made the active and inactive calls.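 The calls were made as follows: active = compound whose NMR saturation transfer difference test with menin is positive, showing direct binding to the protein; inactive = the rest.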",
  "data": [
    {"biological_target": "Menin (Homo sapiens) (UniProt O00255)", "sequence (O00255 whole entry, looked up)": "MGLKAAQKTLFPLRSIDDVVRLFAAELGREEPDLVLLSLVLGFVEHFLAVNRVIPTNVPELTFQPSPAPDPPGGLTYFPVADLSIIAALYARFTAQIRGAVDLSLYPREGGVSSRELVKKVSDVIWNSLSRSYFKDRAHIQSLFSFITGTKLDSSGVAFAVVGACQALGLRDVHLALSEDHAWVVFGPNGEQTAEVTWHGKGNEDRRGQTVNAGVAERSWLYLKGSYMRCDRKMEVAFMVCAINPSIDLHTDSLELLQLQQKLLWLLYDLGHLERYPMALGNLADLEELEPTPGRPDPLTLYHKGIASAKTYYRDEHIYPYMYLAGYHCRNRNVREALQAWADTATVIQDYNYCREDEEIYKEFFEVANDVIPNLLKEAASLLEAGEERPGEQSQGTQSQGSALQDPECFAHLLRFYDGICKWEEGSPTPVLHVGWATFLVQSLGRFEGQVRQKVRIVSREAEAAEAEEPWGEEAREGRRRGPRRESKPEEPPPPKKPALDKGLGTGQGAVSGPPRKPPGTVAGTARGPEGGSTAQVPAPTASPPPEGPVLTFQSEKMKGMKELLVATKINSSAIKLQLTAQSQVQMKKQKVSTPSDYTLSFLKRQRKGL", "assay": "Confirmation of Inhibitors Targeting the Menin-MLL Interaction in MLL Related Leukemias: NMR spectroscopy to verify direct binding of compounds to menin", "conditions": "purified menin, NMR STD binding, 100 uM", "excerpt": "qHTS Assay for Inhibitors Targeting the Menin-MLL Interaction in MLL Related Leukemias NIH Chemical Genomics Center [NCGC] NIH Molecular Libraries Probe Centers Network [MLPCN] MLPCN Grant: MH084875-01A1 Assay Submitter (PI): Jolanta Grembecka, Tomasz Cierpicki, University of Virginia Translocations of the MLL (Mixed Lineage Leukemia) gene are frequently found in human leukemias affecting both children and adults. Fusion of MLL to one of more than 60 genes results in generation of oncogenic proteins upregulating Hox genes, which are vital to blood cell development. Patients harboring fusion of the MLL gene suffer from aggressive leukemias and respond poorly to available therapies. All of the oncogenic fusion proteins have a preserved N-terminal fragment of MLL that has been identified to interact with menin. It has been recently discovered that association with menin is critical to the leukemogenic activity of the MLL fusion oncoproteins. Selective targeting of the menin-MLL interaction could provide an attractive therapeutic approach to develop novel drugs for MLL-related leukemias. Small molecules blocking the menin-MLL interaction should reverse the oncogenic potential of MLL fusion proteins. We have developed and optimized a fluorescence polarization-based assay for the identification of Menin-MLL inhibitors. The assay was run employing two different MLL-derived peptides. The present assay uses a 12 amino acid peptide labeled with fluorescein at its N-terminus. This peptide consists of the menin high affinity binding motif from MLL and is potently bound by menin. Another peptide with a mutated sequence, labeled with Texas Red, was used in parallel as a less stringent screen for inhibitors. The present assay was developed to confirm hits from this primary screen, examining saturation transfer differences in NMR spectra upon incubation of the menin protein with compound.\nThe Menin protein, the MLL-wild type (w.t.) derived peptide (N-terminal 12 amino acids), the MLL-derived peptide labeled with Texas Red and the MLL-w.t. peptide labeled with Fluorescein were kindly supplied by laboratory of Dr. Jolanta Grembecka, University of Virginia. All protein and peptide solutions were stored in single use aliquots at -80C. The Buffer components for all assays were purchased from Sigma-Aldrich (St. Louis, MO) and Invitrogen (Carlsbad, CA). Assay Reagents: 1. Menin protein 2. MLL w.t. 3. NMR buffer: 50mM phosphate, 50mM NaCl, 1mM DTT, pH = 7.5 NMR protocol: 1. Prepare 450 uL of menin (2.5 uM) in complex with 100uM compound in NMR buffer and run STD (Saturation Transfer Difference) on NMR Bruker 600 MHz 2. Prepare 450 uL of menin (2.5 uM) in complex with 100 uM compound and 25uM of MLL w.t. in NMR buffer and run STD (Saturation Transfer Difference) on NMR Bruker 600 MHz", "values": [
      {"smiles": "CNC[C@H](CC1CCCCC1)NC[C@H](Cc1ccccc1)NCCC12CC3CC(CC(C3)C1)C2", "outcome": "inactive; negative"},
      {"smiles": "COc1cc(-c2ccc(-[n+]3nc(-c4ccccc4)nn3-c3ccc([N+](=O)[O-])cc3)c(OC)c2)ccc1-[n+]1nc(-c2ccccc2)nn1-c1ccc([N+](=O)[O-])cc1", "outcome": "inactive; negative"},
      {"smiles": "CCN(CC)Cc1cc2[nH]c3c4ccc(Cl)cc4ncc3c2cc1OC", "outcome": "inactive; negative"},
      {"smiles": "O=C(Nc1cc(Br)ccc1O)c1cc(-c2ccc3c(c2)OCO3)on1", "outcome": "inactive; negative"},
      {"smiles": "C[C@H](NC(=O)c1cc2c(cn1)[nH]c1ccccc12)C(=O)O", "outcome": "inactive; negative"},
      {"smiles": "CCCC(c1nnnn1Cc1cccs1)N1CCN(C2CCCC2)CC1", "note": "(stereo not given)", "outcome": "active; positive"},
      {"smiles": "CCC[n+]1c2ccccc2cc2ccccc21", "outcome": "inactive; negative"},
      {"smiles": "CN(C)C(CNc1ncnc2sc3c(c12)CCCCC3)c1ccco1", "note": "(stereo not given)", "outcome": "active; positive"},
      {"smiles": "CN(CCOc1ccc(Cl)cc1)CC(O)c1ccccc1", "note": "(stereo not given)", "outcome": "inactive; negative"},
      {"smiles": "CC(=O)NC1C(=O)N(CCN2CCOCC2)c2ccc(Cl)cc21", "note": "(stereo not given)", "outcome": "inactive; negative"},
      {"smiles": "CCCC(c1nnnn1Cc1ccco1)N1CCN(C2CCCC2)CC1", "note": "(stereo not given)", "outcome": "active; positive"},
      {"smiles": "Cc1cc(N/N=C/c2ccc(O)cc2)c2cccc(C)c2n1", "outcome": "inactive; negative"},
      {"smiles": "Cc1nc(N2CCN(C)CC2)c2c3c(sc2n1)CCCC3", "outcome": "inactive; negative"},
      {"smiles": "CCNC(=S)N1CCN(c2nc(CC)nc3sc4c(c23)CCCC4)CC1", "outcome": "inactive; negative"},
      {"smiles": "COc1ccc(S(=O)(=O)Nc2cc(SCC(=O)O)c(O)c3ccccc23)cc1", "outcome": "inactive; negative"},
      {"smiles": "N=C1c2ccccc2CN1c1ccc(N2CCOCC2)c(S(=O)(=O)Nc2ccc(Cl)cc2)c1", "outcome": "inactive; negative"},
      {"smiles": "O=C(COC(=O)c1ccc(NS(=O)(=O)c2cccs2)cc1)Nc1nc2c(F)c(F)c(F)cc2s1", "outcome": "inactive; negative"},
      {"smiles": "CCc1cc2c(N3CCN(c4nnc(CC)s4)CC3)ncnc2s1", "outcome": "inactive; negative"},
      {"smiles": "COC(=O)Cc1c(C)nc2nc(-c3ccc(OC)cc3)[nH]n2c1=O", "outcome": "inactive; negative"},
      {"smiles": "CC(=O)NC1C(=O)N(CCN2CCOCC2)c2ccc(C)cc21", "note": "(stereo not given)", "outcome": "inactive; negative"}
    ]}
  ]
}
